# This is a sample that favours compounds with a hit; in the whole collection about 3.1% have one here.
# FadD28 binding – M. tuberculosis FadD28 bisubstrate binding inhibition. FadD28 bisubstrate probe binding, fluorescence polarization. inhibition, % at 12.5 µM. 360,000 compounds, 0.22% hits; in the data active = inhibition above about 8.5%, passing the limit was not always enough
# GDH-TPI counter – inhibits GDH-TPI coupling enzymes, artifact for Mtb FBA screen; 360,000 compounds, 1.2% hits; inhibition, % at 4.8 µM; GDH-TPI coupled enzyme counterscreen, NADH absorbance; in the data active = inhibition above about 30%;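 note: 0% = DMSO wells and 100% = wells lacking the enzyme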
# Mtb FBA inh – inhibitors of M. tuberculosis fructose-bisphosphate aldolase | purified M. tuberculosis FBA, fluorescence read-out | 360,000 compounds, 2.3% hits | P9WQA3 | inhibition, % at 1 µM; in the data active = inhibition above about 27%;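 note: 0% = vehicle and 100% = reference inhibitor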
# Target sequence (P9WQA3 whole entry, looked up): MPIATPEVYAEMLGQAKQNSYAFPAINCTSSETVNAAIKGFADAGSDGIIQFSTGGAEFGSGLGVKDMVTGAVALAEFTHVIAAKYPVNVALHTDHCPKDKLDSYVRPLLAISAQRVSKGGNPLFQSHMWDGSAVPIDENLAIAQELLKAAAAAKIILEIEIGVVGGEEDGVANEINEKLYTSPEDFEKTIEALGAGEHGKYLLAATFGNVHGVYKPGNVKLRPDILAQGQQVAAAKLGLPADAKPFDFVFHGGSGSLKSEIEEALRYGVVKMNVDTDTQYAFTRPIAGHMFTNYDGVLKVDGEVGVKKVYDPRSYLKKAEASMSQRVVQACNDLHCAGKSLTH
# Mtb BioA inh – blocks M. tuberculosis BioA enzyme activity | purified M. tuberculosis BioA enzyme, plate reader | inhibition, % at 9.99 µM | 360,000 compounds, 0.096% hits; in the data active = inhibition above about 40%
# 3CLpro inhibitor – SARS-CoV 3CLpro protease inhibition. 290,000 compounds, 0.14% hits. P0C6X7. inhibition, % at 6 µM. recombinant SARS-CoV 3CLpro, quenched FRET peptide cleavage; in the data active = inhibition above about 12%
# Numbers without * were called inactive; ? = inconclusive; . = no result given; + = active, no number.
SMILES,FadD28 binding,GDH-TPI counter,Mtb FBA inh,Mtb BioA inh,3CLpro inhibitor
C=CCn1c(SCC(=O)c2ccc(NS(=O)(=O)c3ccccc3)cc2)nnc1-c1cccs1,-5,35*,3,1,4
CC(C)C#Cc1cnc2c(c1)C(=O)N([C@@H](C)CO)C[C@@H](C)[C@@H](CN(C)C(=O)Nc1ccc(F)cc1)O2,.,.,.,3,.
COc1ccc2[nH]c3c(=O)n(CCCN4CCOCC4)cnc3c2c1,-1,22,157*,6,4
Cn1cccc1/C=N/NC(=O)C(O)c1ccccc1 (stereo not given),2,31*,-3,0,5
O=S(=O)(N/N=C\c1cccnc1)c1ccccc1,-1,5,1,.,2
Cc1cccc(N2CCN(C(=O)COc3ccc4c(C)cc(=O)oc4c3C)CC2)c1C,-3,13,4,3,-2
O=C(CCS(=O)(=O)c1ccccc1)Nc1nc(-c2ccc(F)cc2)cs1,-2,34*,6,.,-2
COCC#Cc1ccc2c(c1)O[C@@H](CN(C)Cc1ccc(F)cc1)[C@@H](C)CN([C@H](C)CO)S2(=O)=O,.,.,.,2,.
O=C1c2ccc3c4c(ccc(c24)C(=O)N1c1cccc(O)c1)C(=O)N(c1cccc(O)c1)C3=O,-3,35*,3,-2,-1
Nc1ccc(-c2nc3c(Cl)cc(N)cc3[nH]2)cc1,5,45*,197*,2,0
COC(=O)C1(C#N)C(c2ccccc2)C1(C(=O)OC)C(=O)OC (stereo not given),-3,-7,2,-2,0
CNC[C@H]1Oc2ccc(NS(=O)(=O)c3c(C)noc3C)cc2C(=O)N([C@@H](C)CO)C[C@@H]1C,.,.,.,-4,.
CN1/C(=C/C(=O)C2CCC2)Sc2ccccc21,0,68*,2,.,-3
Nc1ccc2oc(-c3cccc(Br)c3)nc2c1,-2,15,3,4,4
C[C@H](CO)N1C[C@H](C)[C@H](CN(C)S(=O)(=O)c2ccccc2)Oc2ccc(NC(=O)Cn3cnnn3)cc2CC1=O,.,.,.,1,.
COCC(=O)N1C[C@@H](C)[C@@H](OC)CN(C)C(=O)c2ccc(NC(=O)NC(C)C)cc2OC[C@H]1C,.,.,.,-4,.
CCCCCn1c(=NC(=O)c2ccco2)c(C(=O)OCC)cc2c(=O)n3ccccc3nc21,-5,10,144*,10,0
COCC(=O)/C=C1\Sc2ccccc2N1C,?,37*,-6,0,-2
O=C1C=CN(Cc2ccccc2)C(c2ccccc2)C1 (stereo not given),0,35*,-3,0,.
CCOc1cc(C(=O)N2CCN(c3ccc(C(C)=O)cc3)CC2)cc(OCC)c1OCC,-1,31*,1,6,-3
O=C1NC(=O)C(Nc2cccc3ccccc23)S1 (stereo not given),0,36*,7,0,3
CC(=O)Nc1ccc(NC(=O)c2c(-c3ccccc3Cl)noc2C)cc1,.,-7,0,.,-3
N#C/C(=C\c1ccc(Cl)cc1)c1nc2ncccc2[nH]1,0,39*,22,0,-3
NC(=O)c1sc2nc(-c3ccccc3)ccc2c1N,-4,-2,0,1,3
CN(C)c1ccc(/C=N/NC(=O)CCC(=O)NCc2ccccc2)cc1,-3,32*,23,.,-3
SMILES,FadD28 binding,GDH-TPI counter,Mtb FBA inh,Mtb BioA inh,3CLpro inhibitor
COC(=O)c1cccc(Cn2c(Cl)c(/C=N/NC(=O)c3ccco3)sc2=O)c1,0,35*,-2,.,-1
N#Cc1nc(-c2ccccc2F)oc1N1CCCCC1,-1,20,+,-5,-1
COc1cc(C(=O)N/N=C/c2cn(Cc3ccccc3)c3ccccc23)ccc1O,1,37*,-1,0,-2
C[C@H](CO)N1C[C@H](C)[C@@H](CN(C)Cc2cccnc2)Oc2ncc(-c3cccc(F)c3)cc2C1=O,.,.,.,4,.
Cc1ccccc1NC(=O)c1cnc2ccccn2c1=O,-3,10,0,0,-2
COc1ccc(/C=C(\NC(=O)c2ccccc2)C(=O)N/N=C/c2cccnc2)cc1,-4,39*,-2,.,2
NC(=O)c1cc(-c2ccccc2)sc1NC(=O)Cc1ccc(S(=O)(=O)N2CCOCC2)s1,-1,27,1,0,19*
O=C(Nn1c(O)c(C=C2N=c3ccccc3=N2)sc1=S)c1ccc(Cl)cc1,48*,11,-9,.,-1
Cc1noc(C)c1S(=O)(=O)Nc1ccc2c(c1)C(=O)N([C@H](C)CO)C[C@@H](C)[C@@H](CN(C)S(=O)(=O)c1cn(C)cn1)OCCCC[C@H](C)O2,.,.,.,0,.
CCN(CC)c1ccc(CC2C(=O)N(C)C(=O)N(C)C2=O)cc1,-4,9,42*,.,2
CN1CCN(Cc2c(O)ccc3cc(-c4ccccn4)c(=O)oc23)CC1,0,11,+,1,0
CNC[C@@H]1Oc2ccc(NS(=O)(=O)c3c(C)noc3C)cc2CC(=O)N([C@@H](C)CO)C[C@H]1C,.,.,.,0,.
O=C(Cc1cc(=O)oc2cc(O)ccc12)NCC1CCC(C(=O)O)CC1 (stereo not given),-4,10,+,-3,-7
CN(C)c1ccc(/C=N/O)cc1,-5,7,3,.,1
CCCOc1ccc(C(=O)c2nc3c(n2O)CCCCC3)cc1,-2,31*,-1,0,3
O=C(NC1CCCCCC1)c1cc2c(=O)n3ccccc3nc2s1,-3,18,+,8,-3
CNc1nc(-c2ccccc2)cc(C)c1S(C)(=O)=O,-4,6,+,.,3
CCN(CC)CCN(C(=O)/C=C/c1cccs1)c1nc2ccc(F)cc2s1,-1,4,2,-1,-6
NC(=S)N/N=C/C=C/c1ccccc1,0,38*,1,.,3
COc1ccc(-c2cc(=NCCC(=O)O)c3cc(C)ccc3o2)cc1,-1,26,+,9,1
C[C@H]1CN([C@@H](C)CO)C(=O)c2cccc(NS(=O)(=O)c3cccs3)c2O[C@@H]1CN(C)S(=O)(=O)c1cn(C)cn1,.,.,.,-3,.
C[C@H](CO)N1C[C@H](C)[C@@H](CN(C)S(=O)(=O)c2ccc(Cl)cc2)Oc2ccc(NC(=O)c3ccncc3)cc2CC1=O,.,.,.,6,.
CO[C@H]1CN(C)C(=O)c2cc(NS(=O)(=O)c3ccccc3F)ccc2OC[C@H](C)NC[C@H]1C,.,.,.,-3,.
O=C(N/N=C/c1ccc([N+](=O)[O-])o1)c1ccc(O)cc1,-1,40*,-5,1,-4
O=C(NNC(=S)Nc1ccccc1Cl)c1ccncc1,-1,34*,-3,-1,-1
SMILES,FadD28 binding,GDH-TPI counter,Mtb FBA inh,Mtb BioA inh,3CLpro inhibitor
Cc1ccc2c(c1)c1nc3ccccc3nc1n2CCN1CCOCC1,-5,34*,-3,-2,1
Cc1ccc(S(=O)(=O)N(C)C[C@H]2Oc3c(NS(=O)(=O)c4ccc(Cl)cc4)cccc3C(=O)N([C@@H](C)CO)C[C@H]2C)cc1,.,.,.,0,.
Cc1cc(=O)oc2cc(NS(=O)(=O)c3ccccc3)ccc12,-1,37*,.,0,-1
CCN(CC)c1ccc(/C=N/NC(=O)c2cccc(N3CCCC3=O)c2)cc1,2,31*,-1,.,0
CCOC(=O)C(=CNc1ccc2c(c1)CCN2C(C)=O)C(=O)OCC,-3,35*,-3,1,-3
COc1cccc(-c2nn(C)c3sc(C(=O)NCc4ccc(C)cc4)cc23)c1,-12,5,18,.,5
